For some of these results: Results with a measured potency or affinity are listed apart.

Common to all, as to design: scale not given: direction of the effect not stated beside the values
Assay [1] concerns the target Protein translocase subunit SecA (Escherichia coli (strain K12)) (UniProt P10408). Put plainly: Assay to Identify E. coli SecA ATPase Inhibitors. The class given is functional. Particulars: 30 µM.
For assay [2], the target named is T1, Ubiquitin-activating enzyme e1, putative (Leishmania donovani (strain BPK282A1)) (UniProt E9BSI1).
T1 sequence (whole entry): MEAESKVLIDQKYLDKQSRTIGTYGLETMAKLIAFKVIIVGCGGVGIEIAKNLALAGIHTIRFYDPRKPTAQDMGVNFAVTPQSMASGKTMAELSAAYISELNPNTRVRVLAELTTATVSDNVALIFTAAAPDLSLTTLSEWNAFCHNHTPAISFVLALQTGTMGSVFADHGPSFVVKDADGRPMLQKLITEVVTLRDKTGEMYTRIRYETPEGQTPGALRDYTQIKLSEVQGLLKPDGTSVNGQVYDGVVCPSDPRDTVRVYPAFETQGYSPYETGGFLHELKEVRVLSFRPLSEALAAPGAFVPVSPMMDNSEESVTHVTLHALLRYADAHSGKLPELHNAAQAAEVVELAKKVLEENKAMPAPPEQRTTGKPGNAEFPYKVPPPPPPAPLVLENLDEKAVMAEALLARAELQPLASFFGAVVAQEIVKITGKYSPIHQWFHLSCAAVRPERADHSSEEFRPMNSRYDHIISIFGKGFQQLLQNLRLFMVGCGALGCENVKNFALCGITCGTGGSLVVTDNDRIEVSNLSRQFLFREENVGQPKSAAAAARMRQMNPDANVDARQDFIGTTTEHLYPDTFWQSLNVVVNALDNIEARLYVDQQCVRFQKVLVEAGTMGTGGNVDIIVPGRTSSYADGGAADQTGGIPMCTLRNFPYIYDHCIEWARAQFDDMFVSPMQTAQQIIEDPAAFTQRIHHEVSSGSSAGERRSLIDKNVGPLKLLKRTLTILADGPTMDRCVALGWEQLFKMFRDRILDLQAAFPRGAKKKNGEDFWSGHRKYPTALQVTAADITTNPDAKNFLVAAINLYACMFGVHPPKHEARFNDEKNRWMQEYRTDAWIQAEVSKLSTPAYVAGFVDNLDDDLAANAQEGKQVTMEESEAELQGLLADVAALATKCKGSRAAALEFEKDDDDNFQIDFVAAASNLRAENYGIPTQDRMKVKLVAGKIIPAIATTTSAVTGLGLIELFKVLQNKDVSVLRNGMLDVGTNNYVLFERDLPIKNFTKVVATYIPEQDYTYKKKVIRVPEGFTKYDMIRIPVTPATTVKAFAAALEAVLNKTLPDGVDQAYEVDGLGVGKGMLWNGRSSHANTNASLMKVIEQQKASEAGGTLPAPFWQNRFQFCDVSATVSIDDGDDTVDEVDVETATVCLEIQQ
Put plainly: Leishmania donovani Ubiquitin Activating Enzyme (LdE1). The class given is functional. Conditions: 30 µM.

Assay [3] deals with AMP-activated protein kinase, AMPK (Homo sapiens) (UniProt P54646+O43741+P54619+Q9UGJ0+Q9Y478+Q13131+Q9UGI9). Description: AMP-dependent Kinase enzyme assay. An in vitro enzyme assay that detects ADP turnover that is directly proportional to AMPK activity. This uses naive AMPK that is activated during the assay with MK-8722. Particulars: 30 µM. The format is functional.
Assay [4] has as its target Sialic acid-binding Ig-like lectin 9 (Homo sapiens) (UniProt Q9Y336). Put plainly: Hs-Siglec9 ALPHAscreen SOP 20170721. Particulars: 10 µM.
Assay [5] has as its system Trypanosoma cruzi. Put plainly: Trypanosoma cruzi phosphomannomutase and mannose-1-phosphate guanylyltransferase assay. The format is functional. Conditions: 10 µM.
Assay [6] deals with T2, Arginase-2, mitochondrial (Homo sapiens) (UniProt P78540).
T2 sequence (whole entry): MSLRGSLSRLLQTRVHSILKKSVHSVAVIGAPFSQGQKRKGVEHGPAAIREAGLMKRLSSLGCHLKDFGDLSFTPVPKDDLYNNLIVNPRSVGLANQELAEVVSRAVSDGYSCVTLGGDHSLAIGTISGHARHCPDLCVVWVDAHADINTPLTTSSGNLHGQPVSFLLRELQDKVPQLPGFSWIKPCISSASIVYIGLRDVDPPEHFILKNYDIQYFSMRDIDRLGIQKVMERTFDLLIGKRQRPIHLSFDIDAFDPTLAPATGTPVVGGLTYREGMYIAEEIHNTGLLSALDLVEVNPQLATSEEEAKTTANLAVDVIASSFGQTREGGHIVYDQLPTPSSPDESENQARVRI
Put plainly: in vitro enzyme assay to detect the production of urea directly proportional to the activity of Arginase II. Further: in the data most compounds retested in dose-response had high values. The class given is functional. Conditions: 33.3 µM.

Assay [7] addresses T3, Proteasome subunit beta (Trypanosoma cruzi) (UniProt O96673).
T3 sequence (whole entry): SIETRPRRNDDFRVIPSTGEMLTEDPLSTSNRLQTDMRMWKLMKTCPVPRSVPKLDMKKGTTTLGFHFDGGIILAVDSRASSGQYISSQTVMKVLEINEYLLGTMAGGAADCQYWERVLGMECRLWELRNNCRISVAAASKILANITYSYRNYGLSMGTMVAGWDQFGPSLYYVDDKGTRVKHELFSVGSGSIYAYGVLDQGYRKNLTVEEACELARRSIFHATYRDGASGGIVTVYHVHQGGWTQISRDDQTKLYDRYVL
Description: Trypanosoma cruzi proteasome chymotrypsin-like activity (TcProtChymo) assay. Further: in the data most compounds retested in dose-response had high values. Conditions: 9.37 µM. The class given is functional.

The species entered for assay [8] is Homo sapiens. Put plainly: To identify inhibition of the IFN signalling (Jak-Stat) pathway via expression of an eGFP reporter gene under the control of an IFN-stimulated response element (ISRE) containing MxA promoter. The class given is functional. Particulars: 30 µM.
Assay [9] deals with T4, Tyrosyl-tRNA synthetase, putative (Trypanosoma cruzi (strain CL Brener)) (UniProt Q4DSP6).
T4 sequence (whole entry): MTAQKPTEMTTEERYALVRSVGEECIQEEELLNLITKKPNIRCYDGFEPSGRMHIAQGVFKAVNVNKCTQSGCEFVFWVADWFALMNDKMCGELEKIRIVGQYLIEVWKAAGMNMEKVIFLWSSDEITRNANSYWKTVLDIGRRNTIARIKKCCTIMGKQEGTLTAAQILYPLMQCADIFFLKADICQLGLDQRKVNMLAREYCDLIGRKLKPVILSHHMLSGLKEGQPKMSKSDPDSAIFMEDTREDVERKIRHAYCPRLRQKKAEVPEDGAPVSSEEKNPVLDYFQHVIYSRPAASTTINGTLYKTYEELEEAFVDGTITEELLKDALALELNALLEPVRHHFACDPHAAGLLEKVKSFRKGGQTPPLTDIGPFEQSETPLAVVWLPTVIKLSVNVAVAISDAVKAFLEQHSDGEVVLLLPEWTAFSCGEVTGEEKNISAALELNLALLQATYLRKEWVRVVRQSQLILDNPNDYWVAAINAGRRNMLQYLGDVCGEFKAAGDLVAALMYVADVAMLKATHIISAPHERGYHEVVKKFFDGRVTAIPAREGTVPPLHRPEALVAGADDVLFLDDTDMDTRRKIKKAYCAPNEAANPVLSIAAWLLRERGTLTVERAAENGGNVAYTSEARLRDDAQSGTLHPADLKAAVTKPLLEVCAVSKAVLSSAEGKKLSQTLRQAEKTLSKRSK
Description: Trypanosoma cruzi tyrosyl tRNA synthetase (TcYRS) _High Tyrosine SOP. Further: in the data most compounds retested in dose-response had high values. The format is functional. Particulars: 30 µM.

Assay [10] concerns the target T4, Tyrosyl-tRNA synthetase, putative (Trypanosoma cruzi (strain CL Brener)). Put plainly: Trypanosoma cruzi tyrosyl tRNA synthetase (TcYRS) SOP. Particulars: 30 µM. The class given is functional.
In assay [11] the target is Chromo domain-containing protein 1 (Saccharomyces cerevisiae (strain ATCC 204508 / S288c) (Baker's yeast)) (UniProt P32657). Put plainly: ScCHD-1 Enzyme Inhibition Assay. Further: in the data most compounds retested in dose-response had high values. The class given is functional. Conditions: 30 µM.
Sequence of Chromo domain-containing protein 1 (Saccharomyces cerevisiae (strain ATCC 204508 / S288c) (Baker's yeast)) (P32657 whole entry, the tested form may be a part): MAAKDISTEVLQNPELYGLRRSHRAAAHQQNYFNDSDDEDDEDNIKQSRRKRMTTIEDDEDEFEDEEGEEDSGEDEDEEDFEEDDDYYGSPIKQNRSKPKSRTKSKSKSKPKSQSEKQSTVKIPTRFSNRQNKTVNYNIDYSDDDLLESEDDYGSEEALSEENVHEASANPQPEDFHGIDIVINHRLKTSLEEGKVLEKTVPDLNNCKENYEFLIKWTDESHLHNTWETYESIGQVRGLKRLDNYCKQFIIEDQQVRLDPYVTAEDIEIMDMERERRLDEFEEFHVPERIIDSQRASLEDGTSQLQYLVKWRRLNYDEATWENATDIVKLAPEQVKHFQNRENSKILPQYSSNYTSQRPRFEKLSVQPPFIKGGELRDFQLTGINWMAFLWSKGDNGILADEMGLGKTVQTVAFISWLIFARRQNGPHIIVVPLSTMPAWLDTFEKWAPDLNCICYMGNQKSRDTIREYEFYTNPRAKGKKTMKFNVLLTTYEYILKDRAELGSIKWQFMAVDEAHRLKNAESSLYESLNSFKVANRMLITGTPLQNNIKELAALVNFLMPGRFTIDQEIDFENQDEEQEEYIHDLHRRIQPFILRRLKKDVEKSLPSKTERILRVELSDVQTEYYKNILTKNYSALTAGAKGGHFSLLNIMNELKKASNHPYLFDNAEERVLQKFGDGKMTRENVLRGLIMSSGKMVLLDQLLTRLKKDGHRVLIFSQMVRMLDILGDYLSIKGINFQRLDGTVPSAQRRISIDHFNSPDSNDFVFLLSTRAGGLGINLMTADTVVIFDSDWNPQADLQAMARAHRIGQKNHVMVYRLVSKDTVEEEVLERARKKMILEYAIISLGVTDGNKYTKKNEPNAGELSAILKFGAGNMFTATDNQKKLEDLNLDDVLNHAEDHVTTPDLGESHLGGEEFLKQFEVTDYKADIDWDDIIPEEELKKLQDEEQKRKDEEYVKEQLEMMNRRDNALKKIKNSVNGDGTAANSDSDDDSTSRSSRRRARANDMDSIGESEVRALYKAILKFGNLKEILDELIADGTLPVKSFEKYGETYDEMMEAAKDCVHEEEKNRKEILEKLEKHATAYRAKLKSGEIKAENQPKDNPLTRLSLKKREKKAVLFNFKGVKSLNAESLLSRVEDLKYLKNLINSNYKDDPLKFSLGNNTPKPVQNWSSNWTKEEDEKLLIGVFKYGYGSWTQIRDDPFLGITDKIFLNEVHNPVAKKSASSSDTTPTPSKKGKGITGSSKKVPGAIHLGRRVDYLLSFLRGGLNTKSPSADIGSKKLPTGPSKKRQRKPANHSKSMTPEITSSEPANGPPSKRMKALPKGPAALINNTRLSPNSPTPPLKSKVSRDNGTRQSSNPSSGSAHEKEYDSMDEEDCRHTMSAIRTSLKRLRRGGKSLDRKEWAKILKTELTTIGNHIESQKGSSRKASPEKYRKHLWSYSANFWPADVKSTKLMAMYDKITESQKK

Sequence of Protein translocase subunit SecA (Escherichia coli (strain K12)) (P10408 whole entry): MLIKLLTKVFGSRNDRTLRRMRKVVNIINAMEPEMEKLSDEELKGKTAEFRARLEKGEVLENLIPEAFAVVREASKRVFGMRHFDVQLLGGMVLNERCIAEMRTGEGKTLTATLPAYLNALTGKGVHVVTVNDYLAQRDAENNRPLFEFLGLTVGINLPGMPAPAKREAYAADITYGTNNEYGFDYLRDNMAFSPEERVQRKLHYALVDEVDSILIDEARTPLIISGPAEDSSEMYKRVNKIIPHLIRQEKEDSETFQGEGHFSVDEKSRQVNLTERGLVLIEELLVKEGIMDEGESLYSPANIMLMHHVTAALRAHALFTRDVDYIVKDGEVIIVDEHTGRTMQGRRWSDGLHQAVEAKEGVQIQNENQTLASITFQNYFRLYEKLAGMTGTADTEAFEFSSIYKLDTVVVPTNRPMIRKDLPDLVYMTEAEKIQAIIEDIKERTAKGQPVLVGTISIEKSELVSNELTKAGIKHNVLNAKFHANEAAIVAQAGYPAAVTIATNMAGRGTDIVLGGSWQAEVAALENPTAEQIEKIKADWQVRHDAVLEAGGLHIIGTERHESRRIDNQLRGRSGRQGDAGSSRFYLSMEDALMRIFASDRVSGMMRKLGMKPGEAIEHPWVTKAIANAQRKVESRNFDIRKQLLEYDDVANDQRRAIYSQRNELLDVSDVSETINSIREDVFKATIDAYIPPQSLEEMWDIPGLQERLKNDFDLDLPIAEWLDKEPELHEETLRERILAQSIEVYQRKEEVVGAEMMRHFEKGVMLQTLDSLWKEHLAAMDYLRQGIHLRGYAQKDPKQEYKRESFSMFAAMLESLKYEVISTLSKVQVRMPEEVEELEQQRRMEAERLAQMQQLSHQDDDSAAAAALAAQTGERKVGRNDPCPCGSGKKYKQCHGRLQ
Sequence of Sialic acid-binding Ig-like lectin 9 (Homo sapiens) (Q9Y336 whole entry): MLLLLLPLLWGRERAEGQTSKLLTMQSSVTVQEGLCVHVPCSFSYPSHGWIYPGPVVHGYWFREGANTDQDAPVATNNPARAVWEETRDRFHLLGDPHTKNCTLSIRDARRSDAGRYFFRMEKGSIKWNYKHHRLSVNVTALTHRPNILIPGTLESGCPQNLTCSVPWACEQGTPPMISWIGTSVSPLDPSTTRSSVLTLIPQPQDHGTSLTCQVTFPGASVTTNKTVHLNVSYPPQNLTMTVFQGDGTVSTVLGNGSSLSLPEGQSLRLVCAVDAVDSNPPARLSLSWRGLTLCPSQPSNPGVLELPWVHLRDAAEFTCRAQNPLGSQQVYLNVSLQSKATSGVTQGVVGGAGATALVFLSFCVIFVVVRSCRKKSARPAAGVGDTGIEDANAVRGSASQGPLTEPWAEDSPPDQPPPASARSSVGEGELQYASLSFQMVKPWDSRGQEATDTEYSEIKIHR

On to `O=C(Nc1ccccn1)N(CCO)Cc1ccsc1`, for which the Percent Effect is -2.18% in [1]; 10.5% in assay [2]; 4.91% in assay [3]; 14.4% in assay [4]; 0.564% in assay [5]; 0% in [6]. Further, the Percent Effect in [7] was 11.2%; in assay [8], 9.82%; in assay [9], 8.33%; in assay [10], 17.1%; in assay [11], -3.38%.

Turning to `Cc1cc(C)nc(CCNC(=O)[C@H]2CNC[C@@H](C(=O)N3CCCC3)C2)n1`, the Percent Effect in [1] is -5%; in assay [2] it was 0%; in assay [3] it was 2.23%; in assay [4], -0.778%; in assay [5] it was -8.33%; in [6], -5.59%. The Percent Effect is 5.91% in assay [7]; 29.4% in [8]; 2.08% in assay [9]; 3.7% in assay [10]; -3.88% in assay [11].

Regarding `CCCc1nc(C(C)(C)NC(=O)C2CC(=O)N(CC3CC3)C2)no1` (stereo unspecified), the Percent Effect in assay [1] was -3.09%; in assay [2] it was 10.8%; in assay [3] it was -4.68%; in assay [4], -4.84%; in assay [5], -6.78%; in [6], 2.4%. The Percent Effect in assay [7] is -5.75%; in assay [8], 14.8%; in assay [9], 2.97%; in assay [10], 11%; in assay [11], 5.6%.

In the case of `Cc1n[nH]c(C2CN(C(=O)CCc3ccsc3)CCO2)n1` (stereo unspecified), the Percent Effect in assay [1] is -6.4%; in [2], -2.74%; in assay [3], 2.76%; in assay [4], 0.78%; in assay [5] it was 0.783%; in assay [6], -7.27%. For the same molecule, the Percent Effect in assay [7] was -2.13%; in assay [8] it was -11.9%; in assay [9], 0%; in [10] it was 2.5%; in assay [11], 0.695%.

For `CC(NC(=O)NCCCN(C)S(C)(=O)=O)c1ccncc1` (stereo unspecified), the Percent Effect in [1] was -0.684%; in assay [2], 8.86%; in assay [3] it was 5.26%; in assay [4], -2.69%; in assay [5], -2.77%; in assay [6] it was 5.38%. Moreover, the Percent Effect in assay [7] was 10.8%; in assay [8], 1.71%; in assay [9], 12.5%; in [10] it was 20.2%; in assay [11] it was -14.2%.

As for `Cc1nn(C)c(N(C)C)c1CNC1CCOc2c(F)cccc21` (stereo unspecified), the Percent Effect in [1] was -6.1%; in assay [2] it was 5.26%; in [3], -2.48%; in assay [4], 4.77%; in assay [5] it was -6.01%; in assay [6], 0.766%. The Percent Effect in assay [7] was 8.02%; in assay [8], 9.98%; in assay [9] it was 6.37%; in assay [10], 4.88%; in assay [11], 2.09%.

As to `COc1cc(CNC2CCc3nc(C)nn3C2)cc2c1OCCO2` (stereo unspecified), the Percent Effect in assay [1] was -2.1%; in assay [2] it was 7.89%; in assay [3] it was -9.24%; in [4], 6.01%; in assay [5] it was 5.51%; in assay [6] it was 5.04%. Moreover, the Percent Effect in assay [7] is 2.62%; in [8], -11.3%; in [9], 2.46%; in assay [10] it was 11.1%; in assay [11] it was -1.5%.

On to `O=C1CCCc2cc(-c3csc(CCN4CCOC4=O)n3)ccc2N1`, for which the Percent Effect in assay [1] is -5.49%; in assay [2], 20.8%; in [3], 0.804%; in assay [4] it was 11.1%; in [5], 4.12%; in assay [6], 2.85%. Besides, the Percent Effect was 18.1% in assay [7]; 36.1% in assay [8]; 8.74% in assay [9]; 26.8% in assay [10]; -9.88% in assay [11].

With `Cc1nnc(C(C)NCC2(c3ccc(Cl)cc3)CCCC2)o1` (stereo unspecified), the Percent Effect in assay [1] is -2.66%; in assay [2] it was -8.11%; in assay [3], -5.55%; in assay [4], 5.04%; in assay [5], -1.74%; in [6] it was -4.76%. The Percent Effect is 7.07% in assay [7]; 19.5% in [8]; 0.529% in assay [9]; -4.88% in [10]; 0.504% in [11].

`Cn1ncc2c(=O)[nH]c(CN3CCCC3Cc3ccccc3)nc21` (stereo unspecified): the Percent Effect in [1] was -2.29%; in assay [2] it was 15.8%; in assay [3], -0.517%; in [4] it was 3.61%; in assay [5] it was 9.62%; in [6] it was -3.24%. The Percent Effect in [7] is 2.28%; in [8], 9.4%; in assay [9], 8.37%; in assay [10], 18.5%; in assay [11] it was -6.42%.

As for `Cc1nc(C)n(C2CCCN(C(=O)c3ccccc3C)C2)n1` (stereo unspecified), the Percent Effect is -0.244% in assay [1]; 18.2% in [2]; -0.257% in [3]; -8.82% in assay [4]; -0.881% in assay [5]; 7.37% in assay [6]. For the same molecule, the Percent Effect in assay [7] was 12.5%; in assay [8], 12.5%; in [9], 7.62%; in [10], 11.8%; in assay [11], -10%.

The values are drawn from ChEMBL document CHEMBL3988442, “University of Dundee, Small-Polar-MMV Screening Library” (2021).
